PubChem BioAssay (NCATS)
Inconclusive results are not listed. The source made the active and inactive calls. Calls follow the shape of the dose curve; as a rule, active = well fitted curve in the direction sought with a large enough effect; inconclusive = small, poorly fitted or top-dose-only effect, or another doubt; inactive = no such curve, though single readings can be large; an effect the other way counts as inactive or inconclusive.

Tests used:
[1] = SW1088 Cancer Cell Toxicity qHTS against the NCATS CANVASS Library (AID 1347350); also: nearly all actives have a fitted effect of over 75% in size; also: potency is read from the fitted curve at half-maximal effect
Procedure, shortened: (§1)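 1000 cells/well seeded and rested 4 h at 37 °C before pin transfer of compounds in an 11-pnt series. Exposure 72 h at 37 °C/5% CO2; viability by CellTiter-Glo luminescence after 15 min at room temperature.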

[2] = COV-362 Cancer Cell Toxicity qHTS against the NCATS CANVASS Library (AID 1347352); also: potency is read from the fitted curve at half-maximal effect
Procedure, shortened: (§2)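 Cells at 1000/well were given compound 4 h after plating in an 11-point series. Viability was read by CellTiter-Glo luminescence after 72 h at 37 degrees C.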

[3] = UWB1.289-WTBRCA1 Cancer Cell Toxicity qHTS against the NCATS CANVASS Library (AID 1347354)
Procedure, shortened: as §2

[4] = HEK-293 Cancer Cell Toxicity qHTS against the NCATS CANVASS Library (AID 1347355); also: nearly all actives have a fitted effect of over 65% in size; also: potency is read from the fitted curve at half-maximal effect
Procedure, shortened: as §2

[5] = tested on: NAD(P)H diaphorase (Clostridium kluyveri); experiment: Diaphorse counterscreen qHTS: Assay Interference Panel against the NCATS CANVASS Library (AID 1347362)
Procedure, shortened: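 Clostridium kluyveri diaphorase in PBS + 0.01% Tween-20 preincubated 15 min with compounds. Resazurin and NADH then added for 5 min at room temperature in the dark; resorufin fluorescence read (ex 525, em 598).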

[6] = KB-8-5-11 Cancer Cell Toxicity qHTS against the NCATS CANVASS Library (AID 1347364); also: nearly all actives have a fitted effect of over 75% in size; also: potency is read from the fitted curve at half-maximal effect
Procedure, shortened: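 KB-8-5-11 cells, 500/well in DMEM + 10% FBS, given compounds in an 11-point series. Incubated 72 h at 37 °C. Viability by CellTiter-Glo luminescence. Confirmation also run with 1 uM tariquidar.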

[7] = SDT Cancer Cell Toxicity qHTS against the NCATS CANVASS Library (AID 1347365); also: nearly all actives have a fitted effect of over 60% in size; also: potency is read from the fitted curve at half-maximal effect
Procedure, shortened: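 SDT dog glioma cells (500/well) exposed to an 11-point compound series for 72 hr at 37C, 5% CO2. Cytotoxicity read as ATP content by CellTiterGlo luminescence; bortezomib titration as control.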

[8] = G06 Cancer Cell Toxicity qHTS against the NCATS CANVASS Library (AID 1347368); also: nearly all actives have a fitted effect of over 60% in size; also: potency is read from the fitted curve at half-maximal effect
Procedure, shortened: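 G06 dog glioma cells, 500 per well, exposed 72 hr at 37C, 5% CO2 to compounds in an 11-point series. Cytotoxicity read as ATP content by CellTiterGlo luminescence.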

[9] = qHTS for ATAD5 Antagonist screened against the NCATS CANVASS Library (AID 1347370); also: nearly all actives have a fitted effect of over 65% in size; also: potency is read from the fitted curve at half-maximal effect
Procedure, shortened: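 HEK293T cells with stably integrated ATAD5-luciferase reporter, 2000/well, 5 h attachment; compounds plus 10 µM 5-fluorouridine, 16 h at 37 °C. Luciferase luminescence read, with CellTiter-Fluor viability read first.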

[10] = qHTS for Inflammasome Signaling Inhibitors: IL-1-beta AlphaLISA screen against the NCATS CANVASS Library (AID 1347379);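 also: human THP-1 cells primed with LPS then triggered with ATP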
Procedure, shortened: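 THP-1 cells pretreated 1 hr with compound (up to 57.5 uM final), then stimulated with LPS (250 ng/mL final) and ATP (1.25 mM final). Secreted IL-1B measured by AlphaLISA after 16 hr; glyburide as positive control.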

[11] = qHTS for Activators of p53 Stress Response Pathway screened against the NCATS CANVASS Library (AID 1347388)
Procedure, shortened: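 p53RE-bla HCT-116 cells (4000/well) were pre-incubated for 5 h, then treated with compound (11 points) for 16 h at 37C. After 2 h with CCF4, the 460/530 nm ratio gave reporter activation; CellTiter-Glo measured viability.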

[12] = qHTS assay for small molecule disruptors of mitochondrial membrane potential screened against the NCATS CANVASS Library (AID 1347389); also: nearly all actives have a fitted effect of over 60% in size; also: potency is read from the fitted curve at half-maximal effect
Procedure, shortened: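 HepG2 cells (2,000/well) plated overnight, then exposed to compounds in 11-point qHTS series for 1 h at 37C before 30 min Mito-MPS dye; depolarization read as fall in red aggregate (590 nm) to green monomer (535 nm) fluorescence.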

[13] = qHTS for inhibitors of ER calcium dysfunction: SERCaMP assay screened against the NCATS CANVASS Library (AID 1347393); also: nearly all actives have a fitted effect of over 40% in size; also: potency is read from the fitted curve at half-maximal effect
Procedure, shortened: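 SH-SY5Y GLuc-SERCaMP, 1000 cells/well, 4 h attach; cpd 16 h, 37C/5% CO2; thapsigargin (added as 6x 600 nM) 4 h; coelenterazine; luminescence. Reduced reporter release = ER Ca stabilization.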

[14] = Vero-766 cells viability qHTS against the NCATS CANVASS Library: Counterscreen for Zika virus inhibition assay (AID 1347394); also: nearly all actives have a fitted effect of over 60% in size; also: potency is read from the fitted curve at half-maximal effect
Procedure, shortened: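 This cytotoxicity counterscreen uses African green monkey Vero 766 cells in the absence of Zika virus. Compounds are incubated with cells for 72 h, and ATP-based luminescence reports viability.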

[15] = Panc-1005 Cancer Cell Toxicity qHTS against the NCATS CANVASS Library (AID 1347349); also: nearly all actives have a fitted effect of over 60% in size; also: potency is read from the fitted curve at half-maximal effect
Procedure, shortened: as §1

[16] = A2780 Cisplatin Sensitive Ovarian Cancer Cell Toxicity qHTS against the NCATS CANVASS Library (AID 1347353); also: nearly all actives have a fitted effect of over 60% in size; also: potency is read from the fitted curve at half-maximal effect
Procedure, shortened: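 A2780 cells, 750/well, settled 4 h at 37 °C, then treated with an 11-point compound series for 72 h. Viability was read as ATPLite luminescence after 10 min at room temperature, with bortezomib as control.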

[17] = qHTS for Hypoxia signaling pathway (HIF-1) antagonists against the NCATS CANVASS Library (AID 1347374); also: nearly all actives have a fitted effect of over 60% in size; also: potency is read from the fitted curve at half-maximal effect
Procedure, shortened: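 HRE-bla ME-180 cells in medium with 0.5% dialyzed FBS received compounds (11-point series) plus CoCl2 (60 uM addition stock) for 17 hrs at 37C. Beta-lactamase activity read with CCF4 (405 nm ex, 460/530 nm em); CellTiter-Glo viability measured in same wells.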

[18] = DH5-alpha competent E. coli microbial cell viability qHTS against the NCATS CANVASS Library (AID 1347377); details: outcome: dose series up to 46.1 µM unless noted
Procedure, shortened: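 DH5-alpha E. coli suspension was exposed to an 11-point compound series overnight at 37 °C. Viable cells quantified by ATP luminescence (BacTiter-Glo) after 20 min at room temperature.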

[19] = Secretion counterscreen for inhibitors of the SERCaMP assay screened against the NCATS CANVASS Library (AID 1347390);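 also: light from luciferase secreted into medium read as a measure of general secretion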; also: potency is read from the fitted curve at half-maximal effect
Procedure, shortened: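 Counterscreen identifying compounds that disrupt secretion, using SH-SY5Y cells with a constitutively secreted Gaussia luciferase reporter. A 20 h compound exposure (top 77 uM) precedes luminescent detection with coelenterazine.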

[20] = qHTS for activators of Nrf2/ARE signaling pathway screened against the NCATS CANVASS Library (AID 1347391); also: nearly all actives have a fitted effect of over 60% in size; also: potency is read from the fitted curve at half-maximal effect
Procedure, shortened: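 ARE-bla HepG2 beta-lactamase reporter cells exposed to compounds for 16 h at 37C; CCF4 substrate 2 h, fluorescence at ex 405 nm, em 460/530 nm. Viability by CellTiter-Glo luminescence.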

Measured: Potency

C=C(C)CC[C@H](Cc1c(O)cc(O)c2c1O[C@H](c1ccc(O)cc1O)CC2=O)C(=C)C
active: [1] 21.1 µM | [12] 18.6 µM | [13] 30.5 µM | [14] 23.4 µM
not listed: [15] | [16] | [17] | [18] | [19] | [20]
inactive: all other assays above

CN1C(=O)[C@]23SS[C@@]1(C)C(=O)N2[C@H]1Nc2ccccc2[C@]1(c1c[nH]c2ccccc12)[C@@H]3O
inactive: [18] | [13]
active: [15] 0.668 µM | [1] 0.237 µM | [2] 0.941 µM | [16] 0.132 µM | [4] 0.743 µM | [6] 2.35 µM | [7] 0.743 µM | [8] 0.296 µM | [9] 4.67 µM | [17] 0.941 µM | [10] 1.53 µM | [19] 1.72 µM | [20] 1.86 µM | [14] 6.6 µM

C=C[C@@]1(C)CC[C@@H]([C@H](C)C(=O)/C=C/C(C)C)O1
not listed: [8] | [13]
inactive: all other assays above
